# Measurements: PubChem BioAssay (Tox21)
# Values without a mark were called inactive. Results filed as inconclusive are left out. Entries that show only a call come without a potency. Activity calls are given as the source filed them. Calls come from the whole dose curve; as a rule, active = well fitted curve in the direction sought with a large enough effect in the repeat runs; inconclusive = weak or mixed curves; inactive = no such curve, though single readings can be large; an effect the other way counts as inactive or inconclusive.
# Columns and labels:
# [1] = A CellTox Green Cytotoxicity Assay to monitor cytotoxicity in HEK293 cells - 32 hour (AID 1224881); note: nearly all actives have a fitted effect of over 40% in size
# Summary of the method: (§1)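 Dead-cell fluorescence measured kinetically: asymmetric cyanine dye, HEK293, 600 cells/well, 5 h settle, 23 nL cpd/DMSO, 37 C, reads 0–40 h every 8 h.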
# [2] = A CellTox Green Cytotoxicity Assay to monitor cytotoxicity in HepG2 cells - 0 hour (AID 1224882); note: nearly all actives have a fitted effect of over 35% in size
# Summary of the method: (§2)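 First, HepG2 cells (600/well) mixed with reagent were plated; second, after 5 h at 37 C they received compounds via pintool; third, fluorescence was measured at 0 h through 40 h at 8 h intervals.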
# [3] = A CellTox Green Cytotoxicity Assay to monitor cytotoxicity in HepG2 cells - 32 hour (AID 1224883); note: nearly all actives have a fitted effect of over 50% in size
# Summary of the method: as §2
# [4] = A CellTox Green Cytotoxicity Assay to monitor cytotoxicity in HEK293 cells - 8 hour (AID 1224884); note: nearly all actives have a fitted effect of over 35% in size
# Summary of the method: as §1
# [5] = qHTS RealTime-Glo MT Cell Viability Assay in HepG2 cells - 16 hour (AID 1224885); note: nearly all actives have a fitted effect of over 50% in size
# Summary of the method: (§3)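 Cells + NanoLuc/prosubstrate dispensed (600 cells/well) → 5 h at 37 C/5% CO2 → compounds in DMSO transferred → 40 h incubation at 37 C, luminescence read at 0, 8, 16, 24, 32, 40 h.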
# [6] = qHTS RealTime-Glo MT Cell Viability Assay in HEK293 cells - 24 hour (AID 1224886); note: nearly all actives have a fitted effect of over 50% in size; note: potency is the fitted concentration of half-maximal effect; for activity change, negative = cytotoxicity: top concentration of the series differs between compounds
# Summary of the method: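 Tox21 10K qHTS, HEK293, 600 cells/well, RealTime-Glo reagent co-dispensed with cells; 5 h preincubation, compound by pintool, 37 C, luminescence at 0–40 h.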
# [7] = qHTS RealTime-Glo MT Cell Viability Assay in HEK293 cells - 8 hour (AID 1224887); note: nearly all actives have a fitted effect of over 50% in size; note: potency is the fitted concentration of half-maximal effect; for activity change, negative = cytotoxicity: top concentration of the series differs between compounds
# Summary of the method: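 600 HEK293 cells per well, dispensed already mixed with RealTime-Glo MT reagents. Compound dosing came 5 h later. The same wells were read for luminescence at 0, 8, 16, 24, 32 and 40 h of exposure at 37 C.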
# [8] = A CellTox Green Cytotoxicity Assay to monitor cytotoxicity in HEK293 cells - 16 hour (AID 1224888); note: nearly all actives have a fitted effect of over 35% in size
# Summary of the method: as §1
# [9] = qHTS RealTime-Glo MT Cell Viability Assay in HepG2 cells - 0 hour (AID 1224889); note: nearly all actives have a fitted effect of over 50% in size
# Summary of the method: as §3
# [10] = A CellTox Green Cytotoxicity Assay to monitor cytotoxicity in HepG2 cells - 8 hour (AID 1224890); note: nearly all actives have a fitted effect of over 45% in size
# Summary of the method: as §2
structure (smiles),measurement,setting,value
O=C(O)c1cccc(C[C@@H]2COc3ccc(OCc4nc5cc(F)ccc5s4)cc3[C@@H]2O)c1,Potency,[1],inactive
same,Potency,[2],inactive
same,Potency,[3],inactive
same,Potency,[4],inactive
same,Potency,[5],inactive
same,Potency,[6],inactive
same,Potency,[7],inactive
same,Potency,[8],inactive
same,Potency,[9],inactive
CC(C)(C(=O)c1cccnc1)c1cccnc1,Potency,[1],inactive
same,Potency,[2],inactive
same,Potency,[3],inactive
same,Potency,[4],inactive
same,Potency,[5],inactive
same,Potency,[6],inactive
same,Potency,[7],inactive
same,Potency,[8],inactive
same,Potency,[9],inactive
O=C(O)CN1C(=O)c2cccc3cccc(c23)C1=O,Potency,[1],inactive
same,Potency,[2],inactive
same,Potency,[3],inactive
same,Potency,[4],inactive
same,Potency,[5],inactive
same,Potency,[6],inactive
same,Potency,[7],inactive
same,Potency,[8],inactive
same,Potency,[9],inactive
CNC1CCCN(c2c(F)cc3c(=O)c(C(=O)O)cn(C4CC4)c3c2OC)C1 (stereo not given),Potency,[1],inactive
same,Potency,[2],inactive
same,Potency,[3],inactive
same,Potency,[4],inactive
same,Potency,[5],inactive
same,Potency,[6],inactive
same,Potency,[7],inactive
same,Potency,[8],inactive
same,Potency,[9],inactive
CCCCCCCCCCCCCCCCCC(=O)OCC(CC)CCCC (stereo not given),Potency,[1],inactive
same,Potency,[2],inactive
same,Potency,[3],inactive
same,Potency,[4],inactive
same,Potency,[5],inactive
same,Potency,[6],inactive
same,Potency,[7],inactive
same,Potency,[8],inactive
same,Potency,[9],inactive
CSCC[C@H](NC(=O)[C@H](Cc1c[nH]c2ccccc12)NC(=O)CCNC(=O)OC(C)(C)C)C(=O)N[C@@H](CC(=O)O)C(=O)N[C@@H](Cc1ccccc1)C(N)=O,Potency,[1],inactive
same,Potency,[2],inactive
same,Potency,[3],inactive
same,Potency,[4],inactive
same,Potency,[5],inactive
same,Potency,[6],inactive
same,Potency,[7],inactive
same,Potency,[8],inactive
same,Potency,[9],inactive
CC(=O)N[C@@H](Cc1ccc(O)cc1)C(=O)O,Potency,[1],inactive
same,Potency,[2],inactive
same,Potency,[3],inactive
same,Potency,[4],inactive
same,Potency,[5],inactive
same,Potency,[6],inactive
same,Potency,[7],inactive
same,Potency,[8],inactive
same,Potency,[9],inactive
same,Potency,[10],inactive
CCSC(=O)N(CC)CC,Potency,[1],inactive
same,Potency,[2],inactive
same,Potency,[3],inactive
same,Potency,[4],inactive
same,Potency,[5],inactive
same,Potency,[6],inactive
same,Potency,[7],inactive
same,Potency,[8],inactive
same,Potency,[9],inactive
C[C@H](CS)C(=O)N1CCC[C@H]1C(=O)O,Potency,[1],inactive
same,Potency,[2],inactive
same,Potency,[3],inactive
same,Potency,[4],inactive
same,Potency,[5],inactive
same,Potency,[6],inactive
same,Potency,[7],inactive
same,Potency,[8],inactive
same,Potency,[9],inactive
same,Potency,[10],inactive
CC(C)(C)NCC(O)COc1cccc2c1C[C@H](O)[C@H](O)C2 (stereo not given in full),Potency,[1],inactive
same,Potency,[2],inactive
same,Potency,[3],inactive
same,Potency,[4],inactive
same,Potency,[5],inactive
same,Potency,[6],inactive
same,Potency,[7],inactive
same,Potency,[8],inactive
same,Potency,[9],inactive
same,Potency,[10],inactive
CCCCCCC(O)CCCCCCCCCCC(=O)OC (stereo not given),Potency,[1],inactive
same,Potency,[2],inactive
same,Potency,[3],inactive
same,Potency,[4],inactive
same,Potency,[5],inactive
same,Potency,[6],inactive
same,Potency,[7],inactive
same,Potency,[8],inactive
same,Potency,[9],inactive
same,Potency,[10],inactive
O=S(=O)(Cl)c1c(Cl)cccc1Cl,Potency,[1],inactive
same,Potency,[2],inactive
same,Potency,[3],inactive
same,Potency,[4],inactive
same,Potency,[5],inactive
same,Potency,[6],inactive
same,Potency,[7],inactive
same,Potency,[8],inactive
same,Potency,[9],inactive
same,Potency,[10],inactive
c1ccc2sc(SSc3nc4ccccc4s3)nc2c1,cytotoxicity increase,[1],13.3% [at 15.8 µM]
same,cytotoxicity,[2],0.139% [at 15.8 µM]
same,cytotoxicity increase,[3],4.1% [at 15.8 µM]
same,cytotoxicity increase,[4],3.51% [at 15.8 µM]
same,"activity change, negative = cytotoxic",[5],5.08% [at 15.8 µM]
same,"activity change, negative = cytotoxicity",[6],4.46% [at 15.8 µM]
same,"activity change, negative = cytotoxicity",[7],0.0342% [at 15.8 µM]
same,activity change,[8],"10.5% [at 15.8 µM, hits give high values]"
same,"activity change, negative = cytotoxicity",[9],0.525% [at 15.8 µM]
C=C(C)c1ccccc1,Potency,[1],inactive
same,Potency,[2],inactive
same,Potency,[3],inactive
same,Potency,[4],inactive
same,Potency,[5],inactive
same,Potency,[6],inactive
same,Potency,[7],inactive
same,Potency,[8],inactive
same,Potency,[9],inactive
same,Potency,[10],inactive
O=C1OC[C@H](Cc2cccc(O)c2)[C@H]1Cc1cccc(O)c1,Potency,[1],inactive
same,Potency,[2],inactive
same,Potency,[3],inactive
same,Potency,[4],inactive
same,Potency,[5],inactive
same,Potency,[6],inactive
same,Potency,[7],inactive
same,Potency,[8],inactive
same,Potency,[9],inactive
CCN(CC)CCOC(=O)C(c1ccccc1)c1ccccc1,Potency,[1],inactive
same,Potency,[2],inactive
same,Potency,[3],inactive
same,Potency,[4],inactive
same,Potency,[5],inactive
same,Potency,[6],inactive
same,Potency,[7],inactive
same,Potency,[8],inactive
same,Potency,[9],inactive
same,Potency,[10],inactive
Cc1cccc2sc(N)nc12,Potency,[1],inactive
same,Potency,[2],inactive
same,Potency,[3],inactive
same,Potency,[4],inactive
same,Potency,[5],inactive
same,Potency,[6],inactive
same,Potency,[7],inactive
same,Potency,[8],inactive
same,Potency,[9],inactive
CC(C)CC(O)CC(C)C,Potency,[1],inactive
same,Potency,[2],inactive
same,Potency,[3],inactive
same,Potency,[4],inactive
same,Potency,[5],inactive
same,Potency,[6],inactive
same,Potency,[7],inactive
same,Potency,[8],inactive
same,Potency,[9],inactive
same,Potency,[10],inactive
CC12CC3CC(C)(C1)CC(N)(C3)C2,Potency,[1],inactive
same,Potency,[2],inactive
same,Potency,[3],inactive
same,Potency,[4],inactive
same,Potency,[5],inactive
same,Potency,[6],inactive
same,Potency,[7],inactive
same,Potency,[8],inactive
same,Potency,[9],inactive
CCN(CC)CCOc1ccccc1C(=O)CCc1ccccc1,Potency,[1],inactive
same,Potency,[2],inactive
same,Potency,[3],inactive
same,Potency,[4],inactive
same,Potency,[5],inactive
same,Potency,[6],10.7 µM (active)
same,Potency,[7],10.7 µM (active)
same,Potency,[8],inactive
same,Potency,[9],inactive
CC(C)(C)C(O)/C=C/c1ccc2c(c1)OCO2 (stereo not given),Potency,[1],inactive
same,Potency,[2],inactive
same,Potency,[3],inactive
same,Potency,[4],inactive
same,Potency,[5],inactive
same,Potency,[6],inactive
same,Potency,[7],inactive
same,Potency,[8],inactive
same,Potency,[9],inactive
same,Potency,[10],inactive
CCOC(=O)C(C)O (stereo not given),Potency,[1],inactive
same,Potency,[2],inactive
same,Potency,[3],inactive
same,Potency,[4],inactive
same,Potency,[5],inactive
same,Potency,[6],inactive
same,Potency,[7],inactive
same,Potency,[8],inactive
same,Potency,[9],inactive
same,Potency,[10],inactive
CSSc1ccoc1C,Potency,[1],inactive
same,Potency,[2],inactive
same,Potency,[3],inactive
same,Potency,[4],inactive
same,Potency,[5],inactive
same,Potency,[6],inactive
same,Potency,[7],inactive
same,Potency,[8],inactive
same,Potency,[9],inactive
O=P(O)(O)Oc1ccccc1,Potency,[1],inactive
same,Potency,[2],inactive
same,Potency,[3],inactive
same,Potency,[4],inactive
same,Potency,[5],inactive
same,Potency,[6],inactive
same,Potency,[7],inactive
same,Potency,[8],inactive
same,Potency,[9],inactive
CCN(CC)C(=O)/C(C#N)=C/c1cc(O)c(O)c([N+](=O)[O-])c1,Potency,[1],inactive
same,Potency,[2],inactive
same,Potency,[3],inactive
same,Potency,[4],inactive
same,Potency,[5],inactive
same,Potency,[6],inactive
same,Potency,[7],inactive
same,Potency,[8],inactive
same,Potency,[9],inactive
